# Source: PubChem BioAssay AID720650 (Broad Institute, 2013)
# Calls of active or inactive are those of the source. The rule behind the calls is not given here.
# Assay: Biochemical counterscreen for C difficile toxins, absence of UDPG, inhibitor dose response (AID 720650)
# Details: series mostly up to 19.5 µM; activity change, negative = inhibition: at the top concentration
SMILES,"activity change, negative = inhibition",AC50
Cc1cc2c(cc1S(=O)(=O)N(C)c1ccccc1)NC(=O)CO2,-3.43% (inactive),–
Oc1ccc(Cc2ccccc2Cl)c(O)c1,–,> 39 µM (inactive)
O=C(C[C@H]1C[C@H]2c3cc(NC(=O)c4ccc5c(c4)OCO5)ccc3O[C@H]2[C@H](CO)O1)NCc1cccc(F)c1,-11.6% (inactive),–
COc1cc(Cn2c(-c3ccc(O)c(OC)c3)nc3ccccc32)ccc1O,-12.9% (inactive),–
Cc1cc(NC(=O)CCCN2C(=O)c3cccc4cccc(c34)C2=O)no1,4.82% (inactive),–
O=C(NCc1cc(C(F)(F)F)cc(C(F)(F)F)c1)C1CC(c2c(Cl)cccc2Cl)=NO1 (stereo not drawn),0.624% (inactive),–
COc1ccccc1CNC(=O)CNC(=O)N1CC(=O)Nc2ccccc21,-6.27% (inactive),–
COc1ccc(NS(=O)CCCc2ccccc2)cc1 (stereo not drawn),-1.77% (inactive),–
CC(=O)Nc1cnc(-c2ccccc2O)cn1,–,15.3 µM (active)
COCC(=O)N1CC[C@H]2[C@@H]1c1cc(-c3ccc(OC)cc3)ccc1N(C)[C@H]2CO,–,7.62 µM (active)
Fc1ccc(-c2nc3ccc(Br)cn3c2Cc2ccccc2)cc1,-2.94% (inactive),–
FC(F)(F)c1cc(Cl)c2nc(-c3ccccc3)c(Cc3ccsc3)n2c1,-3.45% (inactive),–
CCOc1cc(NC(=S)NCC2CCCO2)c(OCC)cc1NC(=O)c1ccc(F)cc1 (stereo not drawn),-2.79% (inactive),–
Cc1ccc(-n2c(SCC(=O)O)nc3c(sc(=S)n3-c3ccc(C)c(C)c3)c2=O)cc1,–,13.7 µM (active)
O=C(OCC(=O)N1CCCCC1)c1ccccc1SCC(=O)N1CCCCC1,-4.44% (inactive),–
CC1C(c2ccc3c(c2)OCO3)c2cc3c(cc2OC1N1CCOCC1)OCO3 (stereo not drawn),-9.1% (inactive),–
CC(=O)NC(Cc1ccccc1)C(=O)Oc1ccc2ccccc2c1 (stereo not drawn),-8.77% (inactive),–
COc1cc(/C=N/NC(=O)C2(O)c3ccccc3-c3ccccc32)ccc1O,-11.3% (inactive),–
COCC#Cc1ccc2c(c1)O[C@H](CN(C)C(=O)CC1CC1)[C@@H](C)CN([C@H](C)CO)S2(=O)=O,-2.37% (inactive),–

SMILES,"activity change, negative = inhibition",AC50
CCOc1ccc(/C=N/n2nnnc2N)cc1O,5.99% (inactive),–
CCn1c(C)nc2cc(C(=O)N/N=C/c3ccc(OC)c(O)c3)ccc21,-12.3% (inactive),–
Clc1ccc(-c2nc3ccc(Cl)cn3c2Cc2ccccc2)cc1,-11.8% (inactive),–
CC(=O)Nc1n[nH]c(=S)s1,–,> 39 µM (inactive)
NS(=O)(=O)c1ccc(CCNC(=O)c2ccc(CS(=O)(=O)c3ccc(Br)cc3)o2)cc1,-7.18% (inactive),–
Cc1ccc(C(=O)Nc2ccc(O)cc2C(=O)O)cc1C,–,> 39 µM (inactive)
COc1cc(/C=C/C(=O)c2ccc([N+](=O)[O-])o2)ccc1O,-7.14% (inactive),–
COc1ccc(-c2cnc3c(c2)C(=O)N([C@@H](C)CO)C[C@H](C)[C@H](CN(C)C(=O)C2CCCCC2)O3)cc1,-9.66% (inactive),–
O=C(N/N=C/c1ccccn1)c1ccc([N+](=O)[O-])cc1Cl,-1.86% (inactive),–
C[C@H](CO)N1C[C@H](C)[C@@H](CN(C)CC2CCCCC2)Oc2ccc(NC(=O)CCN3CCOCC3)cc2C1=O,-0.583% (inactive),–
COc1ccc(NC2CCCN(C(=O)CN3CCOC3=O)C2)cc1OC (stereo not drawn),-10.4% (inactive),–
Cc1ccc(S(=O)(=O)N2CCOCC2)cc1C(=O)NCCCN1CCCC1=O,-7.95% (inactive),–
O=C(CNS(=O)(=O)c1ccccc1)N/N=C/c1ccc(O)cc1,–,14.9 µM (active)
Oc1ccc2ccc3[nH]cnc3c2c1,–,18.5 µM (active)
COc1cc2c(cc1O)CC[n+]1cc3c(OC)c(OC)ccc3cc1-2,–,> 39 µM (inactive)
O=c1ccc2cc(O)c(O)cc2o1,-20.8% (inactive),–
COc1ccc(NC(=O)Cn2cnc3sc(C)c(S(=O)(=O)N4CCOCC4)c3c2=O)c(OC)c1,-10.3% (inactive),–
CCN1CCN(c2oc(-c3ccccc3C)nc2S(=O)(=O)c2ccccc2)CC1,-15.4% (inactive),–
Cc1ccc(S(=O)(=O)N2CC(CBr)=CCC2c2ccccc2)cc1 (stereo not drawn),–,13.9 µM (active)
